# Screening data deposited in PubChem BioAssay by several laboratories.
# This is a sample that favours compounds with a hit; in the whole collection about 4.2% have one here.
# NALP3 yeast inh: blocks the NALP3 inflammasome reconstituted in yeast; inhibition, % at 10 µM; Yeast reconstituted NLRP3/ASC/caspase-1, beta-gal luminescence, 24 h; hit rate 0.39% among 330,000; AID 2825;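 active = inhibition of 50% or more; inactive = inhibition below 50%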;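 note: plate controls were induced DMSO wells for no effect and uninduced yeast grown without galactose for full effect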
# TIM10 inh: TIM10 yeast growth inhibition. S. cerevisiae TIM10 strain growth, BacTiter-Glo luminescence, 24 h. inhibition, % at 10 µM. hit rate 1.4% among 330,000;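 active = inhibition of 40% or more at the single tested concentration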;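 note: wild-type TIM10 isogenic control strain grown at permissive 25 °C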
# tim10-1 inh: inhibits growth of tim10-1 mutant yeast; inhibition, % at 20 µM; hit rate 2.2% among 330,000; AID 463190; S. cerevisiae tim10-1 ts strain growth, BacTiter-Glo, 24 h;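 active = inhibition of at least 40%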;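 note: mutant grown at 25 °C; 0% = DMSO wells with yeast and 100% = wells holding no yeast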
# V-ATPase pHluor: regulators of yeast V-ATPase proton transport; S. cerevisiae, pHLuorin cytosolic pH fluorescence; response, % at 10 µM; hit rate 0.37% among 350,000; AID 504577; in the data active = response mostly above about 7.3%, no sharp cut-off; inactive = mostly below about 5.4%; note: actives read high
# NALP1 yeast inh: NALP1 inhibition; hit rate 0.61% among 280,000; inhibition, % at 10 µM; S. cerevisiae NALP1/ASC/caspase-1 growth, X-gal OD620, 72 h; in the data active = inhibition mostly above about 24%, no sharp cut-off; inactive = mostly below about 32%
# tim23-1 inh: tim23-1 yeast growth inhibition | S. cerevisiae tim23-1 growth, BacTiter-Glo luminescence, 24 h | inhibition, % at 20 µM | hit rate 1.3% among 330,000 | AID 463212;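 active = growth inhibition of the mutant yeast at or above 50%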;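 note: temperature-sensitive mutant grown at 25 °C; plate controls were DMSO-treated mutant yeast for no effect and medium wells lacking yeast for full effect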
# VATPase regulator: yeast V-ATPase proton transport regulation; hit rate 2% among 980; S. cerevisiae pHLuorin cytosolic pH; response, % at 10 µM; shares compounds with V-ATPase pHluor; in the data active = response above about 24%;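 note: plate controls were vehicle wells for no effect and positive control wells for full effect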
# * = called active by the depositor; · = not tested or not shown.
SMILES,NALP3 yeast inh,TIM10 inh,tim10-1 inh,V-ATPase pHluor,NALP1 yeast inh,tim23-1 inh,VATPase regulator
CC1CCN(S(=O)(=O)c2ccc3c(c2)CCN3C(=O)C2CCC2)CC1,15,20,22,4,14,21,·
Cc1ccccc1S(=O)(=O)Cc1ccc(C(=O)NCCCN2CCN(C)CC2)o1,14,-25,6,7.6*,-23,-7,1
COc1ccc(CCNC(=O)COC(=O)c2ccccn2)cc1,-5,2,9,1,·,12,·
CC(=O)Nc1ccc(NC(=O)CSc2nnc(NC(=O)Cc3ccc(F)cc3)s2)cc1,2,1,-7,8.3*,-2,-8,2
COc1ccc(C)cc1S(=O)(=O)N(C)CC(=O)N1CCCCCC1,-9,3,12,2,2,3,·
CCOC(=O)N1CCN(c2ccncc2S(=O)(=O)N2CCCCC2)CC1,19,-185,-52,2,16,-166,·
CCN1CCN(C(=O)c2cc(S(=O)(=O)Nc3ccc(S(C)(=O)=O)cc3)ccc2Cl)CC1,3,12,3,10*,2,5,1
CC12CCC(C(=O)NC3CCCC3)(CC1=O)C2(C)C (stereo not drawn),1,6,-3,-2,-10,15,·
COc1nc(N(C)C)nc(N(C#N)S(=O)(=O)c2ccc(C)cc2)n1,17,-3,-5,11*,4,0,-4
COc1cc(NC(=O)c2cccs2)c(OC)cc1NC(=O)CCC(=O)Nc1ccc2ncccc2c1,2,-9,-6,-2,5,-18,·
CCOC(=O)C(C(=O)OCC)C(=O)c1cccc2ccc3ccccc3c12,·,·,·,1,·,·,·
O=C(c1ccccc1)N1CN2CN(C(=O)c3ccccc3)CC([N+](=O)[O-])(C2)C1,-2,12,15,46*,22,7,-3
CN(C(=O)COC(=O)c1ccc(-c2ccc(O)cc2)cc1)C1CCS(=O)(=O)C1 (stereo not drawn),5,-11,-6,-2,10,-14,·
COc1cccc(/C=C/C(=O)OCC(=O)NCCc2ccccc2)c1,-4,5,25,0,5,25,·
COc1ccc(CNC(=O)CN(c2ccccc2OC)S(=O)(=O)c2cccs2)cc1,-1,29,18,0,·,31,·
COc1ccc(/C(N)=N/OC(=O)CN(C)S(=O)(=O)c2ccc(C)cc2)cc1,·,·,·,-4,14,·,·
O=C(NCC1CCCCC1)c1ccccc1[N+](=O)[O-],19,-3,9,13*,-11,12,1
C=CCN(CC(O)c1cccc([N+](=O)[O-])c1)C(C)CCc1ccccc1 (stereo not drawn),21,9,19,2,20,10,·
O=C(O)c1cc2c(ccc3ccccc32)oc1=O,6,0,1,5,16,10,·
COc1ccc([N+](=O)[O-])cc1N(CC(=O)N1CCN(Cc2ccccc2)CC1)S(C)(=O)=O,15,8,8,8.8*,-10,8,0
O=C(NCCCCNC(=O)c1ccc(F)cc1)c1ccc(F)cc1,3,-37,-31,1,13,-12,0
CCCCCCCC/C=C\CCCCCCCC(=O)O,14,-22,-4,9,8,2,·
COc1ccc(-c2c(C)n([O-])c3c([n+]2=O)CCCC3)cc1,4,3,2,10*,3,8,8
COc1cc(OC)cc(C(=O)NNS(=O)(=O)c2ccc(F)cc2)c1,-12,12,-3,8,18,2,·
COc1ccc(CC(=O)O/N=C(\N)Cc2ccc(OC)cc2)cc1,22,1,10,1,10,4,·
SMILES,NALP3 yeast inh,TIM10 inh,tim10-1 inh,V-ATPase pHluor,NALP1 yeast inh,tim23-1 inh,VATPase regulator
Cc1cc(NC(=O)c2cc(-c3ccc(Br)cc3)on2)no1,3,5,6,10*,-1,-5,3
Cc1ccc(NC(=O)c2cc(C)on2)cc1,14,5,11,6.9*,22,-3,2
Cc1ccc(-n2c3c(cc(C(=O)NCCCN4CCOCC4)c2=O)C(=O)CC(C)(C)C3)cc1,-5,19,21,11*,·,26,0
O=[N+]([O-])c1ccc(-c2nc(Nc3cccc(O)c3)c3ccccc3n2)cc1,30,24,30,6,1,25,·
COC(=O)c1ccc(CNC(=O)c2ccc3c(c2)S(=O)(=O)N=C2CCCCCN23)cc1,18,1,-6,11*,·,-7,-1
Cc1nc(NC(=O)c2c(-c3ccccc3Cl)noc2C)sc1C,22,14,18,13*,10,38,4
